Screening results (PubChem BioAssay)
Mdm2 MdmX PPI – human Mdm2/MdmX binding inhibition | O15151+Q00987 | SaOS-2 split-luciferase Mdm2/MdmX complementation, luminescence | inhibition, % at 8 µM | 330,000 compounds, 3% hits;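 active means inhibition of at least 50% at 8 µM in the primary screen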
Target sequence (O15151 whole entry, looked up): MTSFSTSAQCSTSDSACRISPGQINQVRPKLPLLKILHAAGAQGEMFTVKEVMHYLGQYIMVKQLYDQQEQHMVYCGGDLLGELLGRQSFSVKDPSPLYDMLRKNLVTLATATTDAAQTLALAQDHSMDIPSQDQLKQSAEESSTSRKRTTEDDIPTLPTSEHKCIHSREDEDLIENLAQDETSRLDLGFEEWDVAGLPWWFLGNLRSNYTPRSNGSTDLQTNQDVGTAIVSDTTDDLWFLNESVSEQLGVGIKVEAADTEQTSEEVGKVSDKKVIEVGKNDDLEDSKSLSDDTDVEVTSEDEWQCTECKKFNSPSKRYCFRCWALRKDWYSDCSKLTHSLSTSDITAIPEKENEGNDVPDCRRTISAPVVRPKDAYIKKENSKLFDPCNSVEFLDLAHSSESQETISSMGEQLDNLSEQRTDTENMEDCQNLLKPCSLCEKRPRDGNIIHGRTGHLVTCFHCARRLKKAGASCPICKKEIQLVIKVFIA
Target sequence (Q00987 whole entry, looked up): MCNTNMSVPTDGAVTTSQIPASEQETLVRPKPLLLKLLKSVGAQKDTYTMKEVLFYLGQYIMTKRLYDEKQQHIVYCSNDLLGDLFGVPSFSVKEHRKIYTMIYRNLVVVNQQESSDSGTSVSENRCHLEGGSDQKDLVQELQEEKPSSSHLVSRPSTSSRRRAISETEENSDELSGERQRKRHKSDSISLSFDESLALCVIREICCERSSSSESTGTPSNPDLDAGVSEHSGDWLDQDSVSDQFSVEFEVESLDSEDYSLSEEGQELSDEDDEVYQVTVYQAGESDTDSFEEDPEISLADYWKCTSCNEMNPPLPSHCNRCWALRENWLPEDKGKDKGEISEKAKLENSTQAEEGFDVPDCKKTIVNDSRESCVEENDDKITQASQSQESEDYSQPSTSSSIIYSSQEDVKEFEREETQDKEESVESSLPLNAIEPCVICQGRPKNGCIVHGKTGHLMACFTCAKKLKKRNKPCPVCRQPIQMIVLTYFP
Gli-Sufu block – blocks Gli-Sufu signaling in a luciferase reporter. Sufu-KO-LIGHT fibroblasts, Gli luciferase reporter luminescence. inhibition, % at 5 µM. 340,000 compounds, 0.74% hits;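 active means inhibition above about 55%, limit read from the data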;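 further: 0% = DMSO-treated cells and 100% = wells with medium but no cells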
aSyn 5UTR inh – 5' untranslated region of α-synuclein, MLPCN primary screen | inhibition, % (tested at 7.5 µM) | AID 1813 | 300,000 compounds, 0.82% hits | alpha-synuclein 5'UTR reporter, inhibitor activity; in the data active means inhibition above about 60%;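 further: H4 neuroglioblastoma cells stably carrying SNCA 5'UTR luciferase fusion; 0% = DMSO wells and 100% = positive control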
Jurkat NFkB inh – lowers PMA/ionomycin-induced NF-kB signal in Jurkat cells; 330,000 compounds, 0.53% hits; AID 435003; PMA/ionomycin-induced NF-kB luciferase reporter, luminescence; inhibition, % at 4 µM; in the data active means inhibition above about 50%
697 NFkB inh – inhibitors of the PMA/ionomycin-induced NF-kB reporter in 697 B cells. inhibition, % at 4 µM. 330,000 compounds, 0.33% hits. AID 435022. 697 B-cell NF-kB luciferase reporter, 16 h; in the data active means inhibition above about 35%
KLF5 inhibitor – kruppel-like factor 5 inhibition. DLD-1 KLF5 promoter-luciferase reporter, luminescence. inhibition, % at 5 µM. 290,000 compounds, 0.23% hits;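 active means inhibition above a per-plate limit of that plate's mean compound inhibition plus 3 SD, cut at about 60% in these data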;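 further: 0% = DMSO wells and 100% = LY294002 at 200 µM; higher means less KLF5 promoter-driven luciferase light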
Gli-Sufu confirm – confirmation of Gli-SUFU pathway antagonists; shares compounds with Gli-Sufu block; Sufu-KO-LIGHT cells, Gli luciferase reporter, luminescence; inhibition, % at 5 µM; 2,500 compounds, 40% hits;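 active means mean inhibition at 5 µM reaching about 45%, limit read from the data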;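 further: plate controls were DMSO-treated cells for no effect and wells lacking cells for full effect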
Gli cytotox – cytotoxicity counter-screen for Gli-SUFU antagonists. shares compounds with Gli-Sufu block. Sufu-KO-LIGHT cells cytotoxicity, ATP luminescence. cytotoxicity, % at 5 µM. 2,500 compounds, 32% hits;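 active means mean cytotoxicity at 5 µM above about 25%, limit read from the data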;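 further: cells exposed to compound overnight for roughly 16 to 18 hours; plate controls were DMSO wells with cells for no effect and medium without cells for full effect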
Wnt3a cs – inhibits Wnt3a reporter, counter-screen for Gli-SUFU antagonists; shares compounds with Gli-Sufu block; inhibition, % at 6.25 µM; Wnt-LIGHT cells, Wnt3a-driven luciferase reporter, luminescence; 2,500 compounds, 20% hits;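 active means mean inhibition above about 25%, limit read from the data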
* hit, by the source's call; u = inconclusive; x = not tested or not shown. Only some compounds are listed: those with a hit (about 4.1% of all), similar ones and a draw of the others.

SMILES	Mdm2 MdmX PPI	Gli-Sufu block	aSyn 5UTR inh	Jurkat NFkB inh	697 NFkB inh	KLF5 inhibitor	Gli-Sufu confirm	Gli cytotox	Wnt3a cs
COc1cccc(C(=O)/C=C/Nc2ccc(NC(C)=O)cc2)c1	-16.7	-60.0	-124.7	-48.0	-53.7	-15.4	x	x	x
O=C(COC(=O)c1cc(Cl)nc2ccccc12)c1ccc(Cl)cc1	19.6	52.7	-0.3	-4.2	-22.1	-25.0	9.9	22.6	-16.5
Cc1ccc(C(C(=O)NC2CCCCC2)N(CCCN2CCOCC2)C(=O)c2snc(C(N)=O)c2N)cc1 (centres undefined)	11.7	37.8	-29.4	-2.2	7.1	-10.4	x	x	x
CC1(C)Cc2c(sc(NC(=O)c3ccc(S(=O)(=O)N4CCCC4)cc3)c2C#N)C(C)(C)N1	21.3	-3.3	16.1	-5.2	-8.3	-34.3	x	x	x
CCCCc1nc(SCC(=O)N2CCOCC2)c2c(=O)n(C)c(=O)n(C)c2n1	3.5	9.6	6.2	-4.5	-3.1	-8.1	x	x	x
COc1cccc2sc(=NC(=O)CS(=O)(=O)c3ccc(Cl)cc3)n(C)c12	-3.2	73.2*	-26.0	39.7	-33.8	x	78.7*	28.9*	39.7*
O=C(NCCc1ccc(F)cc1)c1ccc2c(=O)n3c(nc2c1)CCC3	-26.0	95.9*	-71.1	-31.7	-20.8	x	-8.3	14.2	-113.6
COc1ccc2c(C)cc3n[nH]c(=S)n3c2c1	1.8	1.1	-15.8	-16.9	12.8	-12.0	x	x	x
CCSc1nnc(Cn2c(=O)sc3ccccc32)n1-c1ccccc1C	8.1	2.1	10.3	-11.0	5.8	12.2	x	x	x
N#C/C(=C1/C(=O)Nc2ccc(Br)cc21)c1ccccn1	16.5	3.2	-40.5	3.1	8.6	0.7	x	x	x
COC(=O)C1=C(C)N(c2ccc(S(N)(=O)=O)cc2)C(=O)C1	16.0	-2.6	3.9	-3.6	12.1	-43.2	x	x	x
Cc1cccc(NC(=O)CN(C)C(C)C(=O)Nc2ccc(S(=O)(=O)N3CCCC3)cc2)c1C (centres undefined)	4.6	4.4	x	15.3	10.2	x	x	x	x
O=C(O)c1ccc(N/N=C/c2ccc(OC(=O)c3ccccc3Cl)cc2)cc1	-27.8	60.5*	u	16.7	-13.5	-22.8	63.8*	6.5	79.4*
CCCCNC(=O)C1CCN(S(=O)(=O)c2ccc3c(c2)CC(C)N3C(=O)C2CC2)CC1 (centres undefined)	20.4	94.3*	32.5	-8.6	10.4	-14.1	15.5	6.0	-15.8
CCOc1ccc(CNC(=O)C2CCN(C(=O)N3CC(C)Oc4ccccc43)CC2)cc1 (centres undefined)	8.7	-13.7	2.9	5.2	13.9	-2.7	x	x	x
Cc1cccc(OCCC(=O)Nc2ccc(C)c(S(=O)(=O)N3CCCCC3)c2)c1	x	62.0*	13.8	x	x	13.1	21.8	21.6	-31.5
Cc1cnc(=O)[nH]c1SCC(=O)Nc1nccs1	36.0	3.6	4.9	-6.8	-8.6	x	x	x	x
CN(CCc1ccccn1)C(=O)CC1C(=O)NCCN1Cc1ccc(-c2ccccc2)cc1 (centres undefined)	5.4	60.2*	6.8	-3.8	6.7	-1.6	8.9	1.0	-24.6
Cc1ccc(NC(=O)/C=C/c2ccco2)cc1S(=O)(=O)N1CCCCCC1	38.0	77.1*	-41.7	6.2	-24.2	x	88.0*	8.6	-23.2
COC(=O)Cc1[nH]n(-c2nc3ccccc3s2)c(=O)c1C(C)=Nc1ccc(Cl)cc1	-22.0	85.9*	-28.7	12.4	-3.2	11.7	92.5*	18.2	103.9*
CN(C)c1ccc(/C=C(\Cl)c2nc3ccccc3s2)cc1	x	19.2	x	x	x	-38.3	x	x	x
Cc1ccc(Nc2nc(C)c3c(n2)CC(C)CC3=O)c(C)c1 (centres undefined)	23.0	1.4	3.4	-1.9	-7.0	-5.4	x	x	x
COc1cc(C2NC(=O)NC(C)=C2C(=O)OCC2CCCCC2)ccc1O (centres undefined)	23.0	2.8	5.5	-8.6	-9.7	-18.8	x	x	x
CCc1nc(N)nc(N)c1-c1ccc(N(C)Cc2ccccc2)c([N+](=O)[O-])c1	x	62.5*	x	x	x	x	49.0*	21.0	16.7
COc1ccc(-n2c(C)cc(C(=O)CN3C(=O)c4ccccc4C3=O)c2C)cc1	-12.2	96.4*	-15.3	-3.5	-11.0	-21.4	-3.1	10.2	-40.8
SMILES	Mdm2 MdmX PPI	Gli-Sufu block	aSyn 5UTR inh	Jurkat NFkB inh	697 NFkB inh	KLF5 inhibitor	Gli-Sufu confirm	Gli cytotox	Wnt3a cs
O=C1NC(c2cccc3ccccc23)Nc2ccc(Cl)cc21 (centres undefined)	x	61.5*	x	x	x	x	58.9*	63.7*	-73.0
CSCCC(NC(=O)c1ccco1)C(=O)N1CC(C)OC(C)C1 (centres undefined)	13.8	57.6*	x	1.8	12.5	x	6.8	-13.0	-13.8
CCOC(=O)c1c(C)[nH]c(C)c1S(=O)(=O)N(C)CC(=O)NCc1cccc(C)c1	7.1	51.5	7.1	8.8	-4.8	-9.0	4.8	-3.8	-23.3
COc1cccc(C(=O)C2CCCN(C(=O)c3ccc(C#CC(C)(C)O)cc3)C2)c1 (centres undefined)	20.3	59.5*	4.9	-17.5	-24.7	-23.0	17.6	14.0	-45.0
COc1cccc(CN(C)C(=O)c2cccc(S(=O)(=O)N3CCN(c4ccc(F)cc4)CC3)c2)c1OC	33.9	51.2	-7.2	13.7	-44.0	x	50.0*	32.5*	-11.9
CCC1(O)CC2CN(CCc3c([nH]c4ccccc34)C(C(=O)OC)(c3cc4c(cc3OC)N(C=O)C3C(O)(C(=O)OC)C(OC(C)=O)C5(CC)C=CCN6CCC43C65)C2)C1 (centres undefined)	x	54.9	x	x	x	x	63.1*	64.6*	-7.9
CC(=O)Nc1ccc(-c2csc(Nc3ccc(Cl)cn3)n2)cc1	31.8	-36.4	-127.3	18.1	-25.8	-32.6	x	x	x
COc1ccc(C(=O)Cn2c(=N)n(C)c3ccccc32)cc1	-75.8	-37.0	-62.4	-123.8	-199.4	-73.3	x	x	x
Cc1cc(C)nc(/N=C(\N)Nc2ccccc2-c2ccccc2)n1	39.2	59.7*	-1.3	35.0	-63.1	-7.8	42.8	12.0	-16.1
CC(/C=N/n1c(-c2cccnc2)n[nH]c1=S)=C\c1ccccc1	22.0	-10.7	16.4	-6.3	-23.5	-12.5	x	x	x
Cn1cc(CNCc2ccc(OC(F)(F)F)cc2)c(-c2ccc3c(c2)OCCO3)n1	29.0	60.1*	4.9	39.0	-59.6	-13.8	62.5*	35.8*	26.4*
O=C(Cn1nnc(-c2ccccc2)n1)Nc1cccc(S(=O)(=O)N2CCCC2)c1	21.3	16.8	-2.6	13.6	-19.2	x	x	x	x
CCCNCc1cc(Br)ccc1OCC(=O)NCCc1ccccc1	2.4	3.9	-23.7	-9.0	-21.0	7.5	x	x	x
CCn1c(C)nc2cc(-c3nnc(-c4c(-c5ccccc5)noc4C)o3)ccc21	5.0	70.2*	18.5	-0.2	1.6	-36.2	76.7*	17.4	17.9
COc1ccc(CN(C2CCCC2)S(=O)(=O)c2ccc(-n3cnnn3)cc2)cc1	28.1	57.6*	3.9	8.4	-10.4	-8.9	13.6	11.4	0.8
COc1ccc(OC)c(NC(=O)COC(=O)c2ccc(-n3cnnn3)cc2)c1	4.5	69.3*	3.6	-8.5	5.5	-6.6	10.1	-3.9	-14.1
